From PubChem BioAssay AID485347 (National Center for Advancing Translational Sciences (NCATS), 2010) come the findings set out here.

In all, about 340,000 compounds went through this assay and about 1,200 (0.35%) were called active. Shown is part of a subset that was picked to be rich in actives. A number with no mark means an inactive call.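 The calls were made as follows: active = potentiation over 3 SD above the plate norm (cut at about 30% in these data); inactive = the rest.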

The assay deals with D(2) dopamine receptor (Homo sapiens) (UniProt P14416). The experiment in a line: HTS Assay for Positive Allosteric Modulators of the Human D2 Dopamine Receptor: Primary Screen for Potentiators. Also: 0% is about no effect. As to conditions: HEK293 T-REx D2, calcium flux, EC20 dopamine potentiation; at 10 µM; hits give high values. The procedure, abridged: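 Tetracycline-induced Hek293 Trex D2 cells, force-coupled to calcium, loaded with no-wash calcium dye. Compound added with 180 s kinetic read for agonism, then EC20 dopamine and a further 180 s read for potentiation.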
D(2) dopamine receptor (Homo sapiens), sequence (P14416 whole entry, looked up): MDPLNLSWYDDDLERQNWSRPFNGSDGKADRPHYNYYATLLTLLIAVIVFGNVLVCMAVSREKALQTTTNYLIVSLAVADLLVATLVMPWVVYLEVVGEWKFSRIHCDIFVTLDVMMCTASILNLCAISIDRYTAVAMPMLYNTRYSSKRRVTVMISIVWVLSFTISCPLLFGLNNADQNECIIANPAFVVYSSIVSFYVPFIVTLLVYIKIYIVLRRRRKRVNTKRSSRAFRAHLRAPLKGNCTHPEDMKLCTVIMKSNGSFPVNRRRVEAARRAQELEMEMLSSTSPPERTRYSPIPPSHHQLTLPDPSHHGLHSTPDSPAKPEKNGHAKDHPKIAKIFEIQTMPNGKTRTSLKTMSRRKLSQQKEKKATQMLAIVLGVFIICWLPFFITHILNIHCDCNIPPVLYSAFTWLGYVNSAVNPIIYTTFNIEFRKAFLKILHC
As to `CCn1c(SCC(=O)c2ccc(Cl)s2)nnc1-c1cccs1`, the potentiation is 5.97%.
Turning to `CCC(C)n1[nH]c(=O)cc1N` (stereo not drawn), the potentiation was 2.87%.
For `O=C(Nc1cccc(-c2nnc(-c3ccccc3)o2)c1)C1CCCO1` (stereo not drawn) the value was 34% (active); for `CCc1ccc(NC(=O)CCNS(=O)(=O)c2cccs2)cc1`, 13.5%.
Next, `CCS(=O)(=O)N1CCc2cc(C(=O)N3CCN(c4ccccc4OC)CC3)ccc21`: 3.69%.
As for `Cc1n[nH]c(=O)nc1N/N=C/c1cccs1`, the potentiation was 36.2% (active).
For `CCOC(=O)C1CCN(c2ncnc3c2oc2ccc(Br)cc23)CC1`, the potentiation was 34.7% (active).
For the compound `COc1ccc(-c2cn3nc(N4CCCC(C(=O)NCCCOC(C)C)C4)sc3n2)cc1` (stereo not drawn), the potentiation was -3.35%.
As to `COc1cc(OC)c(C(=O)OCC(=O)N2CC(=O)Nc3ccccc32)cc1OC`, the potentiation was 35.4% (active).
On to `NS(=O)(=O)c1cccc(NC(=O)CC23CC4CC(CC(Br)(C4)C2)C3)c1`, for which the potentiation is 38.8% (active).
Turning to `C=CCn1c(-c2ccc(Cl)cc2)ccc(C#N)c1=O`, the potentiation was 40.5% (active).
In the case of `Cc1cccc(C(=O)N2c3nc(-c4ccco4)nn3C3(CCCCC3)[C@@H]3CCCC[C@@H]32)c1`, the potentiation was 11.9%.
Next, `Cn1nnnc1SCCNCc1ccc(Cl)c(Cl)c1`: -14.4%; `Cc1ccccc1CNC(=O)CCc1cn(Cc2ccccc2C)c2ccccc12`: -1.4%.
Regarding `CCN(C(=O)c1sc2cc(OC)ccc2c1Cl)c1ccccc1`, the potentiation is -5.49%.
For `COC(=O)c1cnc(N2CCN(c3ccccc3OC)CC2)c2ccccc12`, the potentiation was 3.09%.
With `CCN1CCc2nc3sc(C(=O)Nc4ccccc4OC(F)(F)F)c(N)c3cc2C1`, the potentiation is 3.95%.
Consider `N#Cc1ccc(-c2cccs2)nc1SCc1ccc(Br)cc1`, for which the potentiation was -0.921%.
Regarding `O=C(CC12CC3CC(CC(C3)C1)C2)Nc1ccc2c(c1)COC2=O`, the potentiation is -3.01%.
As for `CCn1c(SCC(=O)N(C)C2CCS(=O)(=O)C2)nnc1-c1cccs1` (stereo not drawn), the potentiation is 43.3% (active).
For the compound `Cc1nnc(NCc2ccccc2)c2c1nnn2Cc1ccc(F)cc1`, the potentiation is -11.5%.
For `Cc1cc(C)n(S(=O)(=O)c2cccc([N+](=O)[O-])c2)n1` the value was 2.11%; for `CCc1ccc(C2C(C(=O)Nc3ccccc3)=C(C)Nc3c(C(=O)Nc4ccc(C)cc4)cnn32)cc1` (stereo not drawn), 4.34%.
Consider `CC1=NCCN1S(=O)(=O)c1cccc([N+](=O)[O-])c1`, for which the potentiation is 12.8%.
As for `Nc1nc(NCCCN2CCOCC2)nc(Nc2ccccc2)c1[N+](=O)[O-]`, the potentiation was -1.17%.
On to `COc1ccc(NC(=O)CSc2nccn2C2CCCC2)cc1OC`, for which the potentiation was 7.4%.
With `Cc1cc(C)cc(OCC(=O)Nc2c(C(=O)c3ccccc3)oc3ccccc23)c1`, the potentiation was -6.36%.
With `COCc1c(C(=O)N/N=C/C2CC=CCC2)nnn1-c1nonc1N` (stereo not drawn), the potentiation is 5.51%.
For `Cc1c(Cl)cccc1NC(=O)NCc1ccc(C)n1C` the value was 6.36%.
Consider `Cc1c(NC(=O)CSc2nnc(-c3cccnc3)n2N)c(=O)n(-c2ccccc2)n1C`, for which the potentiation is 73.3% (active).
`CCCCNC(=S)NNC(=O)c1cc(C)on1`: the potentiation was 37% (active).
On to `CCCCS(=O)(=O)c1oc(-c2cccs2)nc1S(=O)(=O)c1ccccc1`, for which the potentiation is 3.55%.
Consider `COc1cc(Cl)c(NC(=O)C(NS(=O)(=O)c2cccs2)C(C)C)c(OC)c1` (stereo not drawn), for which the potentiation is -0.155%.
Take `O=C(CCn1c(=O)c2ccccc2n(Cc2ccc(Cl)cc2)c1=O)NCc1ccc2c(c1)OCO2`: the potentiation was -11.6%.
Consider `CCOC(=O)c1ccc(N2C(=O)c3n[nH]c(-c4ccco4)c3C2c2ccc(O)cc2)cc1` (stereo not drawn), for which the potentiation was -20%.
As to `CCC(C)n1[nH]c(=O)c2c(C)cc(C)nc21` (stereo not drawn), the potentiation is 1.22%.
Next, `O=C(COc1ccc(Cl)cc1)N1CCN(c2cccc(C(F)(F)F)c2)CC1`: 35.5% (active); `Cc1cccc(OCCCC(=O)Nc2ccc(S(=O)(=O)N3CCCC3)cc2)c1`: 9.5%.
Next, `Cc1ccc(C)c(Oc2c(C(F)(F)F)oc3c(CN4CCN(C)CC4)c(O)ccc3c2=O)c1`: -2.95%.
With `COc1ccc(NC(C)=O)cc1NC(=O)CN1CCN(C2c3ccccc3-c3ccccc32)CC1`, the potentiation is 30.8% (active).
Next, `Cc1ccc(C)c(NC(=O)c2ccc3nccnc3c2)c1`: 10.6%.
As to `Cc1c(C)c2ccc(OCC(=O)N3CCN(c4cccc(Cl)c4)CC3)cc2oc1=O`, the potentiation was -6.58%.
As for `CN1CCN(C(=O)/C(=C\c2cccs2)NC(=O)c2cccs2)CC1`, the potentiation was 15.2%.
On to `CCOC(=O)CN1CCC(c2ccccc2)CC1`, for which the potentiation was -9.51%.
Consider `COc1cccc(CSc2nc3nc(C)cc(C)n3n2)c1`, for which the potentiation is -5.34%.
In the case of `O=C(CCNS(=O)(=O)c1ccccc1)NCCCc1ccccc1`, the potentiation is -12.4%.
For `Nc1nc(Nc2ccccc2F)nc(NC2CCCCC2)c1[N+](=O)[O-]` the value was 6.13%; for `O=C(Nc1ccc(-c2nnc(-c3ccccc3)o2)cc1)C1CCCO1` (stereo not drawn), 15.5%; for `CCc1nnc(NC(=O)c2c(O)c3c([nH]c2=O)CCCC3)s1`, 55.5% (active).
On to `CCOc1ccc(-n2c(SCC(=O)NCc3ccccc3)nc3n[nH]c(C)c3c2=N)cc1`, for which the potentiation is -3.4%.
Regarding `COc1cccc(-c2nc(CS(=O)(=O)CC(=O)N3CCN(c4cc(C)ccc4C)CC3)c(C)o2)c1`, the potentiation is 20.2%.
On to `Cc1ccc(NC(=O)CSc2nnc3[nH]c(=O)cc(C)n23)cc1Cl`, for which the potentiation is -5%.
For `CCOC(=O)C1CCN(Cc2nnc(-c3cccc(Br)c3)o2)CC1` the value was -5.55%.
For `CCN(CC(=O)NCCc1ccccc1)S(=O)(=O)c1ccccc1` the value was 13.4%; for `CC(=O)NS(=O)(=O)c1ccccc1`, 10.6%.
Regarding `Cc1ccc(O)c(NC(=O)CCS(=O)(=O)c2nc(-c3ccc4c(c3)OCO4)cc(C(F)(F)F)n2)c1`, the potentiation was 5.96%.
For the compound `Cc1ccc(SCCSc2ncccn2)cc1`, the potentiation was -3.01%.
For `O=C(Nc1ccc(S(=O)(=O)N2CCCCC2)cc1)c1cnccn1` the value was 30.4% (active).
With `CCn1c(CN2CCC(C)CC2)nc2cc(NC(=O)c3ccccc3[N+](=O)[O-])ccc21`, the potentiation was -38.3%.
For `NC(=O)c1sc2nc3c(c(-c4ccccc4)c2c1N)CCC3`, the potentiation is 37.2% (active).
`CCCN(CC(=O)Nc1ccccc1OC)C(=O)CCC(=O)c1ccc(F)cc1`: the potentiation was 30.4% (active).
Turning to `CCCC(C)n1[nH]c(=O)c2c(C)cc(C)nc21` (stereo not drawn), the potentiation is 33% (active).
`O=C(Cn1cc(SCc2cccc(Cl)c2)c2ccccc21)N1CCCCC1`: the potentiation was 1.4%.
As to `CCOC(=O)N1CCC(NC(=O)c2cnn(-c3cccc(C)c3)c2C2CCN(C(=O)OC(C)(C)C)CC2)CC1`, the potentiation was -9.08%.
For `CCOC(=O)c1c(C)[nH]c(C)c1S(=O)(=O)N1CCC(C(=O)Nc2ccc(C)c(Cl)c2)CC1` the value was 1.42%; for `COc1ccc(-c2cc(C(=O)N3CCN(c4ccc(F)cc4)CC3)no2)cc1`, -8.77%.
For `CCCSc1ncc(Cl)c(C(=O)Nc2c(C(=O)Nc3ccccc3)oc3ccccc23)n1`, the potentiation was 9.52%.
Take `COc1ccccc1CNCc1ccc(C(=O)O)s1`: the potentiation was 6.15%.
As for `COCCCNC(=S)NNC(=O)C(O)(c1ccccc1)c1ccccc1`, the potentiation was -5.53%.
Regarding `Clc1ccc(C2CC(c3cccs3)n3ncnc3N2)cc1Cl` (stereo not drawn), the potentiation was -0.578%.
Turning to `COc1ccccc1NC(=O)c1oc2ccccc2c1NC(=O)COc1ccccc1OC`, the potentiation was -6.56%.
Next, `Cc1cc2c(=O)n(C)c(SCC(=O)c3cc4ccccc4o3)nc2s1`: 30.1% (active).
For `COc1ccc(-c2nc(S(=O)(=O)c3ccccc3)c(N3CCCCC3)o2)cc1`, the potentiation is -5.46%.
`CC(C)(C)c1ccc(C(=O)NCC(c2ccco2)S(=O)(=O)c2ccc(F)cc2)cc1` (stereo not drawn): the potentiation is 2.19%.
`CN(c1ccc(C(=O)NCCC2=CCCCC2)cc1)S(C)(=O)=O`: the potentiation was -10.3%.
`COc1cccc(C(=O)c2sc3nc(-c4ccccc4)cc(C(F)(F)F)c3c2N)c1`: the potentiation was -10.4%.
Consider `Cc1ccc(N2CCN(C(=O)CCc3c(C)nc4c(c3C)c(=O)n(C)c(=O)n4C)CC2)c(C)c1`, for which the potentiation was -0.454%.
Regarding `Cc1ccc(S(=O)(=O)NCCC(=O)Nc2cccc(S(N)(=O)=O)c2)cc1C`, the potentiation was -4.48%.
In the case of `Cc1c(NC(=O)CSc2nnnn2-c2ccc(C(=O)O)cc2)c(=O)n(-c2ccccc2)n1C`, the potentiation was -3.5%.
For `O=C(COC(=O)c1ccc(NS(=O)(=O)c2cccs2)cc1O)Nc1ccc(F)cc1` the value was 35.7% (active).
Next, `COc1cn(CC(=O)Nc2cccc(C)c2C)c(CN2CCCCC2)cc1=O`: -2.25%.
As to `Cc1ccc(-c2nn(CCC(=O)Nc3ccc(Cl)c(Cl)c3)c(=O)c3ccccc23)cc1`, the potentiation is -14.9%.
Take `CN1CCN(C2(CNC(=O)COc3ccc(C(C)(C)C)cc3)CCCCC2)CC1`: the potentiation is -18.8%.
For the compound `CC1=CC(C)(C)NC(=S)N1c1ccccc1`, the potentiation is -0.583%.
`COc1ccccc1-c1cc(C(=O)N2CCCCC2)no1`: the potentiation was -22.4%.
For `O=C(COC(=O)/C=C/c1ccc(S(=O)(=O)N2CCCCCC2)cc1)NCc1ccccc1Cl` the value was -11.9%.
In the case of `Cc1sc(C2C(C#N)=C(N)N(c3cccc(Cl)c3)C3=C2C(=O)CCC3)cc1CN1CCOCC1` (stereo not drawn), the potentiation is -0.593%.
On to `Cc1c(Cl)cccc1NC(=O)Nc1ccc(C(=O)N2CCCC2)cc1`, for which the potentiation was -6.53%.
As to `CCc1ccc(NS(=O)(=O)c2ccc3[nH]cc(C(=O)NCCc4cccc(C)c4)c(=O)c3c2)cc1`, the potentiation is -7.11%.
In the case of `COc1cccc(NC(=O)C2C(c3ccccc3)C2(Cl)Cl)c1` (stereo not drawn), the potentiation was -7.1%.
As to `CC12CCC(C(=O)N(NC(=O)c3ccccc3O)C1=O)C2(C)C` (stereo not drawn), the potentiation is 13.8%.
`Cc1cccc(NC(=O)c2ccc3nc(C(C)C)oc3c2)c1C`: the potentiation is -11.3%.
For the compound `COc1cc(OC)cc(C(=O)Nc2cc3nn(-c4ccccc4)nc3cc2Cl)c1`, the potentiation is 29.9%.
